The list is not random: actives were taken first. Their share in the collection is about 8.7%.
Pf growth 96h = P. falciparum growth inhibition at 96 hour, primary screen for plastid delayed-death inhibitors; P. falciparum luciferase reporter growth, 96 h; Potency, µM (titrated, usually from 28.7 µM), without a hit: at the top dose activity change, negative = inhibition, usual class: inhibitors; hit rate 6.9% among 320,000; AID 504834
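P. falciparum expressing integrated firefly luciferase grown in erythrocytes (2% hematocrit, 0.05% parasitemia final) with compounds for 96 hours at 37 C, 5% CO2. Growth inhibition read as loss of luminescence after adding luciferase detection reagent.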
Pf growth 48h = inhibits P. falciparum growth in the first generation, 48 h. P. falciparum luciferase growth in erythrocytes, 48 h. Potency, µM (doses to about 28.7 µM), for inactives: at the top dose activity change, negative = inhibition, most hits filed as inhibitors. hit rate 5.9% among 310,000. AID 504832
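Growth was read as firefly luciferase luminescence after a 48 h, 37 C, 5% CO2 exposure of compounds to reporter-bearing P. falciparum cultures (0.1% parasitemia, 2% hematocrit final) in Albumax-supplemented RPMI 1640.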
VACV Venus inh = vaccinia inhibition (Venus reporter); hit rate 0.46% among 330,000; Vaccinia virus Venus reporter expression, fluorescence; Potency, µM (top dose mostly 36.5 µM), for inactives: at the highest dose activity change, negative = inhibition, most hits filed as inhibitors; AID 720580; calls by dose curve; tested in A549 cells; note: nearly all actives have a fitted effect of over 30% in size
VACV mCherry inh = vaccinia inhibition (mCherry reporter). Vaccinia virus mCherry reporter infection, fluorescence. Potency, µM (top dose mostly 36.5 µM), for the others: top-dose activity change, negative = inhibition, actives largely listed as inhibitors. hit rate 0.63% among 310,000. AID 720579; calls by dose curve; tested in A549 cells; note: nearly all actives have a fitted effect of over 35% in size
AMA1 RON2 block = inhibitors of Plasmodium falciparum AMA1-RON2 interaction; hit rate 0.2% among 360,000; AlphaScreen AMA1-biotinylated RON2 peptide binding; Potency, µM (titrated, usually from 58.2 µM), without a hit: top-dose activity change, negative = inhibition, actives largely listed as inhibitors; AID 720542;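 note: 0% = vehicle wells and -100% = peptide control; nearly all actives have a fitted effect of over 45% in size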
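AMA1 (3D7) with his tag at 25 nM final met compounds first, then biotinylated RON2 peptide at 25 nM; detection used donor plus acceptor beads, 10 µg/mL apiece, read by AlphaScreen after 30 min at room temperature.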
Active calls of the source: *; i = inactive; ? = inconclusive; nt = no result given; [ ] = another dose, or the depositor's remark. Unless noted, calls come from the whole dose curve; as a rule, active = well fitted curve in the direction sought with a large enough effect; inconclusive = small, poorly fitted or top-dose-only effect, or another doubt; inactive = no such curve, though single readings can be large; an effect the other way counts as inactive or inconclusive. Unless noted, % is set by controls: 0 for no effect and ±100 for the full control effect; potency is the fitted concentration of half-maximal effect.

SMILES	Pf growth 96h	Pf growth 48h	VACV Venus inh	VACV mCherry inh	AMA1 RON2 block
Cc1ccc(CNC(=O)c2cc3c(=O)n4ccccc4nc3n(CC3CCCO3)c2=N)cc1 (stereo not given)	?	2.62µM*	-1.9%	?	-0.6%
CC(C)c1ccc(NC2CCCN(C(=O)CCc3cnn(C)c3)C2)cc1 (stereo not given)	7.38µM*	1.1%	-18.0%	i	2.4%
CC(C)(C)Nc1nc(N)nc(Cl)n1	30.7%	21.3%	-11.4%	-1.7%	-2.6%
CC(C)C[C@H]1CN=C(N(C)C)N1CC1CCCCCC1	?	4.15µM*	-29.1%	?	15.2%
CC(C)OCCCN1C(=O)c2[nH]nc(-c3ccccc3O)c2C1c1cccc(Cl)c1 (stereo not given)	-20.4%	4.15µM*	-29.4%	?	73.2%
C=C(C)COc1ccc(-c2[nH]ncc2-c2ccccc2OC)c(O)c1	11.9%	3.29µM*	?	-22.9%	98.5%
CN(Cc1ccccc1)C(=O)c1ccc(NC(=O)Cc2cccc(NC(=O)C3CCCN(C(=O)C4CCCC4)C3)c2)cc1 (stereo not given)	-25.9%	11.7µM*	?	-8.4%	15.4%
Cc1ccc(OCCn2c(-c3ccc(Br)cc3)nc3ccccc3c2=O)cc1C	nt	nt	2.4%	2.6%	nt
CC1(C)C2CCC(C2)C1(C)NC(=O)CNCc1cccs1 (stereo not given)	1.6%	-7.5%	nt	nt	?
O=C(CCl)Nc1ccc(N=Nc2ccccc2)cc1	?	4.65µM*	nt	nt	-14.2%
Oc1ccccc1-c1nc2cnccn2c1Nc1ccc(Cl)cc1	nt	nt	-15.6%	-25.7%	nt
N=C1C=CC(=C(c2ccc(N)cc2)c2ccc(N)cc2)C=C1	nt	nt	?	?	14.1µM*
COC(=O)c1ccc2c(=O)n(Cc3ccco3)c(SCC(=O)Nc3ccccc3Cl)nc2c1	?	-3.9%	nt	nt	-14.4%
COc1ccc(-n2cc(CN3CCC(OC)CC3)c(-c3cccc(F)c3)n2)cc1	24.8%	10.4µM*	-6.8%	?	7.4%
CCCCCNC(=O)c1cc2c(=O)n3ccccc3nc2n1C	nt	nt	-0.8%	-7.7%	nt
CN(C)S(=O)(=O)c1ccc(Nc2ccc(-c3ccc4c(c3)OCCO4)nn2)cc1	5.86µM*	?	0.0%	12.4%	-6.0%
Cc1cc(C)c(NC(=O)Cn2nnc(C(=O)Nc3ccc(F)cc3F)c2N)c(C)c1	2.62µM*	23.2%	?	-16.7%	7.3%
Cc1ccc(Cl)cc1NC(=O)c1oc2ccc(S(=O)(=O)N3CCC4(CC3)OCCO4)cc2c1C	nt	nt	-26.1%	?	nt
CCOC(=O)c1c(C)[nH]c(C=Nc2ccccc2)c1O	9.28µM*	-1.2%	nt	nt	nt
CCN1CCN(c2cc(C)c3cc(NC(=O)Cc4ccccc4OC)ccc3n2)CC1	?	11.7µM*	nt	nt	6.2%
CCC(C)(C)NC(=O)C(c1ccncc1)N(C(=O)c1sc(C)nc1C)c1ccc(C)cc1 (stereo not given)	19.6%	9.28µM*	-12.7%	-20.1%	-4.4%
CCC1(OC(=O)CN)C(=O)OCc2c1cc1n(c2=O)Cc2cc3ccccc3nc2-1 (stereo not given)	0.928µM*	1.65µM*	?	7.08µM*	-3.4%
CN1CCN(C2Cc3cc(Cl)ccc3Sc3cc(F)ccc32)CC1 (stereo not given)	nt	nt	?	-19.5%	?
O=C(CCCCCCC(=O)Nc1ccccc1)NO	0.135µM*	0.213µM*	nt	nt	nt
O=C(N/N=C/c1cc([N+](=O)[O-])ccc1O)c1ccc2c(c1)OCCO2	98.6%	-90.8%	-10.8%	-22.0%	17.5%
SMILES	Pf growth 96h	Pf growth 48h	VACV Venus inh	VACV mCherry inh	AMA1 RON2 block
CCc1ccccc1N1CSC2=C(C#N)C(c3cc(OC)c(OC)cc3OC)CC(=O)N2C1 (stereo not given)	68.3%	13.1µM*	nt	nt	-20.9%
COc1ccc(-n2c(SCCNCCO)nc3sc4c(c3c2=O)CCCC4)cc1	9.28µM*	13.1µM*	-21.5%	?	69.1%
COc1cccc(-n2nc(C(=O)NCC3CCCO3)c3ccccc3c2=O)c1 (stereo not given)	3.7µM*	-16.1%	nt	nt	-1.9%
CC(C)(C)OC(=O)N1CCC(c2c(C(=O)N3CCN(c4ccccn4)CC3)cnn2-c2ccccc2Cl)CC1	nt	nt	-9.6%	i	nt
CCCn1ncc(CN2CCC(CO)(Cc3ccc(OC)cc3)CC2)c1C	0.37µM*	-3.0%	-9.0%	i	-10.9%
O=C(CCCCC(=O)NCc1cccs1)NCc1cccs1	?	7.5%	nt	nt	-4.1%
C=C(C)c1cccc(C(C)(C)NC(=O)Nc2nncs2)c1	2.2%	-10.7%	-14.3%	-12.3%	-20.4%
Cc1nc2nc(SCC(=O)c3cccc([N+](=O)[O-])c3)[nH]c2cc1Br	11.7µM*	?	-11.1%	i	62.0%
O=C(NCCc1c[nH]c2ccccc12)/C(=C/c1ccco1)NC(=O)c1ccco1	0.294µM*	-1.5%	8.5%	i	10.5%
CCOC(=O)c1c(NC(=O)c2cc(-c3cccc(Cl)c3)on2)sc(C(C)=O)c1C	nt	nt	-10.3%	-11.4%	nt
O=C(NC(c1ccc(F)cc1)c1ccc2ccccc2n1)C1CCN(CCOc2ccc(F)cc2)CC1 (stereo not given)	nt	nt	10µM*	11.2µM*	?
Oc1cc(-c2nc3ccccc3s2)cc2c1OCCN(Cc1cccn1-c1ccc(Cl)cn1)C2	nt	nt	-0.9%	-7.4%	nt
COc1ccc(Cn2cc(S(=O)(=O)c3ccc(Cl)cc3)c(=O)c3cc4c(cc32)OCO4)cc1	nt	nt	-6.6%	6.2%	nt
CCc1cccc(C)c1NS(=O)(=O)c1cc2[nH]c(=O)c(=O)[nH]c2cc1C	nt	nt	1.7%	0.2%	nt
COc1ccc(OC)c(-c2cc(-c3cccnc3)nc(N)c2C#N)c1	9.28µM*	?	-28.1%[7.34 µM]	-13.2%[7.34 µM]	14.3%
CC[n+]1c(/C=C/C=C/c2ccc(N(C)C)cc2)sc2ccccc21	4.6%	-10.6%	?	?	17.8µM*
Cc1ncc2c(c1CNC(=O)c1ccc3c(c1)OCO3)CCN(C(=O)c1scc3c1CCCC3)C2	nt	nt	9.5%	-9.8%	nt
COC(=O)C1=C(CS(=O)(=O)c2cc(Cl)ccc2OC)NC(=O)NC1c1ccccc1 (stereo not given)	nt	nt	-9.1%	-7.6%	nt
CCc1ccc(S(=O)(=O)c2nnn3c2nc(N(CC)Cc2ccccc2)c2cc(Cl)ccc23)cc1	nt	nt	-18.6%	-17.8%	nt
CCN1CCN(c2cc(C)c3cc(NC(=O)c4cc(OC)c(OC)c(OC)c4)ccc3n2)CC1	nt	nt	-19.6%	?	nt
Cc1ccc(S(=O)(=O)Nc2cccnc2)cc1	?	0.3%	nt	nt	-2.0%
O=[N+]([O-])c1cc(CN2CCOCC2)c2cccnc2c1O	-16.1%	4.15µM*	-6.7%	-7.2%	-10.5%
CCN(CC)CCNC(=S)Nc1ccc2nc(N3CCN(CC)CC3)cc(C)c2c1	-15.7%	11.7µM*	?	?	-1.8%
CCc1ccc(NS(=O)(=O)c2[nH]ncc2C(=O)OC)cc1	nt	nt	2.2%	-8.0%	nt
CCn1c(C)cc(C=C2C(=O)c3ccccc3C2=O)c1C	5.1%	-81.2%	2.2%	-6.0%	-6.0%
O=C(Nc1ccc(F)c(F)c1)c1ccc(F)c(S(=O)(=O)N2CCC3(CC2)OCCO3)c1	10.4µM*	?	?	i	-14.5%
CCOc1ccc2ncc3c(-c4ccc(C)cc4)nn(-c4cccc(F)c4)c3c2c1	nt	nt	-1.0%	-3.0%	nt
CCn1cc(CN2CCN(C)C(CCO)C2)c2ccccc21 (stereo not given)	13.1µM*	5.3%	2.8%	i	6.0%
CS(=O)(=O)N(Cc1ccccc1)c1ccc(C(=O)Nc2cccc(Cl)c2)cc1	nt	nt	-23.8%	-8.2%	nt
CCOC(=O)C1=C(C)N(C)C(=S)NC1c1ccc(Cl)cc1Cl (stereo not given)	14.7µM*	-16.9%	-24.7%	-5.7%	14.0%[11.6 µM]

Screening results from PubChem.
